From PubChem BioAssay (Tox21)
Records with an inconclusive call do not appear. A number with no mark means an inactive call. Activity calls are given as the source filed them. Calls come from the whole dose curve; as a rule, active = well fitted cell-killing curve with a large enough effect in the repeat runs; inconclusive = weak or mixed curves, or effect the other way; inactive = no such curve, though single readings can be large or run the other way. Positions of bridges follow the written chain, without caps; N, C: chain ends. Non-standard residues stand in square brackets, D forms with d. Residues, ends and D or L forms follow the SMILES beside them. hArg = N=C(N)NCCCC[C@H](N)C(=O)O; Mpa = O=C(O)CCS

test: qHTS assay to identify small molecule agonists of the estrogen receptor alpha (ER-alpha) signaling pathway in the presence of an antagonist - cell viability counter screen (AID 1259386); conditions: VM7Luc4E2 viability, CellTiter-Fluor fluorescence, 22 h; series mostly up to 92.4 µM;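 note: cells exposed to compounds for 22 h at 37 °C before the viability read; nearly all actives have a fitted effect of over 30% in size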
Description: National Center for Advancing Translational Sciences [NCATS]
NIH Chemical Genomics Center [NCGC]
U.S. Environmental Protection Agency [EPA]
National Institutes of Environmental Health Sciences [NIEHS]
National Toxicology Program [NTP]
U.S. Food and Drug Administration [FDA]
Estrogen receptor (ER), a member of nuclear hormone receptor plays an important role in development, metabolic homeostasis and reproduction. Two subtypes of ER, ER-alpha and ER-beta, have similar expression patterns with some uniqueness in both types. Endocrine disrupting chemicals (EDCs) and their interactions with steroid hormone receptors like ER causes disruption of normal endocrine function. Therefore, it is important to understand the effect of environmental chemicals in ER signaling pathway. For identifying ER agonists, VM7Luc4E2 cell line has been used in the current assay.
VM7Luc4E2 cell line (provided by Denison MS, University of California) endogenously expresses full-length ER-alpha and is stably transfected with a plasmid containing four estrogen responsive elements (ERE) upstream of a luciferase reporter gene. This current screening for measuring luciferase reporter gene activity using VM7Luc4E2 cells against Tox21 10K library collection is a confirmation study on agonist mode screening in presence of ER-antagonist (ICI-182,780) at 10.0nM final concentration. The cytotoxicity of the compounds was tested in parallel by measuring the cell viability using CellTiter-Fluor assay system (Promega, Madison, WI) in the same wells.
Tox21 Assay Protocol Summary:
VM7Luc4E2 cells were cultured in phenol red free assay medium containing 10% charcoal stripped FBS for 5 days prior to the assay. The cells were dispensed at 4,000 cells in 4uL of assay medium per well into white wall/solid-bottom 1536-well plates (Corning Life Sciences, Corning, NY) using a Multidrop Combi (Thermo Fisher Scientific Inc., Waltham, MA) dispenser. After the assay plates were incubated at 37C and 5% CO2 for 24hr, 1uL of 10.0nM (final concentration) ICI-182,780 or assay buffer was added using two separate tips of Flying Reagent Dispenser (FRD, Aurora Discovery, San Diego, CA). Then 23nL of compounds dissolved in DMSO at 15 concentrations and positive controls or DMSO only was transferred to the assay plates by a Pintool station (Wako, San Diego, CA). The assay plates were incubated at 37C and 5% CO2 for 22hr. After 21hr incubation at 37C, 1uL/well CellTiter-Fluor reagent (Promega Corporation, Madison, WI) was added to each well using FRD and after 1hr incubation at 37C and 5% CO2, the fluorescence signal was measured on ViewLux plate reader (PerkinElmer, Shelton, CT).
% is set by controls: 0 for no effect and ±100 for the full control effect.

SMILES	outcome	activity change, negative = cytotoxicity
COC(=O)CCCCC(=O)O	inactive	
NC(=O)[C@@H]1CSSCCC(=O)N[C@@H](CCCCN=C(N)N)C(=O)NCC(=O)N[C@@H](CC(=O)O)C(=O)N[C@@H](Cc2c[nH]c3ccccc23)C(=O)N2CCC[C@H]2C(=O)N1 ([Mpa][hArg]GDWPC-NH2; disulfide 1-7)	inactive	
O=C(O)CONC(=O)c1ccccc1	inactive	
Cc1c(Cl)cccc1Cl	inactive	
CCO[Si](CC)(OCC)OCC	inactive	
Cc1ccc(C(=O)O)cc1[N+](=O)[O-]	inactive	
CC1(C)O[C@H]2CC(=O)OC[C@]23[C@H]2CC[C@@]4(C)[C@H](c5ccoc5)OC(=O)[C@H]5O[C@]54[C@]2(C)C(=O)C[C@@H]13	inactive	
CCCCOCC(C)O (stereo not given)	inactive	
Cc1c(C(=O)c2c[nH]n(C)c2=O)ccc(S(C)(=O)=O)c1C1=NOCC1	inactive	
CCC(C)C(C)=O (stereo not given)	inactive	
O=C(CCCCC(=O)Nc1c(I)cc(I)c(C(=O)O)c1I)Nc1c(I)cc(I)c(C(=O)O)c1I	inactive	
C=CCCCCCCCC	inactive	
CO[Si](CCCn1c(=O)n(CCC[Si](OC)(OC)OC)c(=O)n(CCC[Si](OC)(OC)OC)c1=O)(OC)OC	inactive	
C[C@]12CCC(=O)C=C1CC[C@H]1[C@@H]3CC[C@](O)(C(=O)CO)[C@@]3(C)C[C@H](O)[C@@]12F	inactive	
NCc1ccc(S(N)(=O)=O)cc1	inactive	
CCCCCCCCCCCCCCC(=O)NC(CO)CCCCCCCCCCCCCC (stereo not given)	inactive	
Cc1cccc(Cl)c1	inactive	
COC(=O)c1ccccc1C(=O)O	inactive	
CC(=O)C(C)O (stereo not given)	inactive	
CC(=O)OC(C)=O	inactive	

SMILES	outcome	activity change, negative = cytotoxicity
C/C(CC(C)C)=N\O	inactive	
Cc1ccccc1C(N)=O	inactive	
CC(O)CC(C)O (stereo not given)	inactive	
CC(C)C[C@@H]1[C@H](c2ccccc2)OC(=O)N1CCCN1CCCCCC1	inactive	
CO/N=C(/C(=O)N[C@@H]1C(=O)N2C(C(=O)[O-])=C(C[n+]3ccn4ncccc43)CS[C@H]12)c1nsc(N)n1	inactive	
CC(=O)C1C(=O)C=C(C)OC1=O (stereo not given)	inactive	
COc1c2occc2c(OC)c2c(=O)cc(C)oc12	inactive	
COP(=O)(O)OP(=O)(O)OC	inactive	
C=CC/C=C/C	inactive	
O/N=C/C=N/O	inactive	
ONc1ccccc1	inactive	
CCC(=O)Oc1ccc2c(c1)CC[C@@H]1[C@@H]2CC[C@@]2(C)[C@H]1C[C@@H](OC(=O)CC)[C@@H]2OC(=O)CC	inactive	
C=CC(=O)CCCCC	inactive	
O=C[O][Al]([O]C=O)[O]C=O	inactive	
CC1=C(C(=O)O)N2C(=O)[C@@H](NC(=O)[C@H](N)c3ccccc3)[C@H]2SC1	inactive	
CCCCCCCCCOC(=O)c1ccccc1C(=O)OCCCCCCCCC	inactive	
CC(C)Nc1ccccc1	inactive	
CCn1cc(C(=O)O)c(=O)c2cnc(N3CCCC3)nc21		-1.71% [at 8.39 µM]
O=C(O)c1cc2ccccc2nc1C(=O)O	inactive	
Cc1ccc(N)cc1S(=O)(=O)O	inactive	
